# Screening data: PubChem, National Center for Advancing Translational Sciences (NCATS)
# Only some compounds are listed: those with a hit (about 11% of all), similar ones and a draw of the others.
# L3MBTL1 inh – inhibitors of human L3MBTL1 | Q9Y468 | Potency, µM (titrated, usually from 57.1 µM), for the others: at the highest dose activity, negative = inhibition, most hits filed as inhibitors | AlphaScreen L3MBTL1–H3K9me1 peptide binding | 230,000 compounds, 0.66% hits | AID 485360; note: potency is the fitted concentration of half-maximal effect; % is set by controls: 0 for no effect and ±100 for the full control effect; nearly all actives have a fitted effect of over 60% in size
#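 Read-out is AlphaScreen signal from streptavidin donor and nickel chelate acceptor beads (10 ug/mL final each) bridging L3MBTL1 (50 nM) and biotinylated K9-monomethylated H3(1-15) peptide (75 nM), after 30 min compound exposure at room temperature.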
# BAZ2B inh – blocks human BAZ2B | Q9UIF8 | AlphaScreen BAZ2B-H3K14Ac peptide displacement | AID 504333 | Potency, µM (top dose mostly 114 µM), without a hit: at the top dose activity change, negative = inhibition, actives largely listed as inhibitors | 360,000 compounds, 4.4% hits; note: potency is the fitted concentration of half-maximal effect; % is set by controls: 0 for no effect and ±100 for the full control effect; nearly all actives have a fitted effect of over 60% in size
#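 Complex of BAZ2B and biotin-H3K14Ac (50 nM apiece) forms over 30 min at RT, then faces library compounds up to 110 uM for another 30 min; AlphaScreen beads added, 20 min dark incubation, luminescence read.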
# JMJD2A Tudor – JMJD2A Tudor domain (human) inhibition; O75164; AlphaScreen JMJD2A-Tudor / H3K4me3 peptide binding; 390,000 compounds, 4.4% hits; Potency, µM (top dose mostly 114 µM), for the others: at the top dose activity change, negative = inhibition, usual class: inhibitors; note: potency is the fitted concentration of half-maximal effect; % is set by controls: 0 for no effect and ±100 for the full control effect; nearly all actives have a fitted effect of over 50% in size
# PI5P4Ka inh – blocks human PI5P4K alpha kinase activity. AID 652105. max response, %. 330,000 compounds, 1.2% hits. P48426. PI5P4Kalpha enzyme, ADP-Glo luminescence, 60 min; active compounds read low; active = max response of -50% or lower; inconclusive = between -30% and -50%; inactive = -30% or higher; note: value at the top dose of about 77 µM; % is set by controls: 0 for no effect and ±100 for the full control effect
# Target sequence (P48426 whole entry, looked up): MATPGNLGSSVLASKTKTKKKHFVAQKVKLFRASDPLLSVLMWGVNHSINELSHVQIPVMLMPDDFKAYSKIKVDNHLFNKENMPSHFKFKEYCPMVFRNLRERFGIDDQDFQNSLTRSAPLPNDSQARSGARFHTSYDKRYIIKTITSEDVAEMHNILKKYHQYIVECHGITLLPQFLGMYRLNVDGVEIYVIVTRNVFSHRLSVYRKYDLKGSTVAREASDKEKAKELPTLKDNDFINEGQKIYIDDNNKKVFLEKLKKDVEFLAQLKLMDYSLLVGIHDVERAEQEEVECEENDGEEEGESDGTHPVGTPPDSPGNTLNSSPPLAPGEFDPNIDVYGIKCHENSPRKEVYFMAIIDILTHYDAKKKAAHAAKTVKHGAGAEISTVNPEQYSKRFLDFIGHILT
#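 Luminescence from ADP-Glo served as readout of PI5P4Kalpha activity in a qHTS format. Reaction: enzyme, substrate, compound, ATP at 5 microM final, 60 min at RT.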
# G9a block – blocks human histone lysine methyltransferase G9a; Q96KQ7; G9a H3K9 monomethylation, AlphaScreen, 2 h; Potency, µM (highest dose often 102 µM), inactives show at the highest dose activity, negative = inhibition, usual class: inhibitors; 350,000 compounds, 8.8% hits; note: potency is the fitted concentration of half-maximal effect; % is set by controls: 0 for no effect and ±100 for the full control effect; nearly all actives have a fitted effect of over 75% in size
# Target sequence (Q96KQ7 913-1193 limits assumed): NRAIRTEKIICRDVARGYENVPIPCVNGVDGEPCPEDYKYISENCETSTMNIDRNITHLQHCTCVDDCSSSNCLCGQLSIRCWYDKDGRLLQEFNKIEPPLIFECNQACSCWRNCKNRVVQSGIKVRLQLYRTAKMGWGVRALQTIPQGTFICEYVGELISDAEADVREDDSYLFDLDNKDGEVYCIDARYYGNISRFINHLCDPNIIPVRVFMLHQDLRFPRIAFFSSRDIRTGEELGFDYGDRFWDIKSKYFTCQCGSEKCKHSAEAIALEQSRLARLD
#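 Using a bead-based AlphaScreen, monomethylated H3K9 product from 2 h room-temperature reactions (G9a 20 nM, peptide 500 nM, SAM 20 uM) was detected with 0.5 ug/mL rabbit anti-H3K9me1 antibody.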
# HP1b binding inh – HP1-beta chromodomain-methylated histone interaction inhibition; P83916; AlphaScreen HP1-beta / biotin-H3K9me3 peptide binding; Potency, µM (titrated, usually from 114 µM), inactives show at the highest dose activity change, negative = inhibition, actives largely listed as inhibitors; 390,000 compounds, 0.56% hits; AID 540317; note: potency is the fitted concentration of half-maximal effect; nearly all actives have a fitted effect of over 70% in size
#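 HP1-beta protein (50 nM final) preincubated 30 min at room temperature with biotinylated H3(1-18)K9me3 peptide (50 nM) in PBS pH 7.4, 0.01% Tween-20, then compound added for 30 min. AlphaScreen streptavidin donor/nickel chelate acceptor beads (10 ug/mL final), 30 min dark, luminescence read.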
# * = called active by the depositor; ? = inconclusive; nt = not tested or not shown; [ ] = dose if it differs, or a comment. Unless noted, calls come from the whole dose curve; as a rule, active = well fitted inhibition curve with a large enough effect; inconclusive = small, poorly fitted or top-dose-only effect; inactive = no such curve, though single readings can be large or run the other way.
SMILES,L3MBTL1 inh,BAZ2B inh,JMJD2A Tudor,PI5P4Ka inh,G9a block,HP1b binding inh
COc1cc(C2NC(=S)NC3=C2CCc2ccccc23)cc(OC)c1OC (centres undefined),-5%,2%,-17%,1,10µM*,-10%
O=C(Nc1cc(-c2ccc(Cl)cc2)no1)c1ccc(F)cc1,nt,0%,-8%,nt,-10%[59 µM],49%
COc1ccccc1CNS(=O)(=O)c1cc(CN2C(=O)c3cccnc3C2=O)ccc1OC,nt,56µM*,28%,-9,-5%,44%
CCN(CC)c1ccc(NC(=O)COc2ccccc2C)cc1S(=O)(=O)Nc1ccccc1OC,6%,-7%,?,?,10µM*,?
CCn1c(NCc2cccc(Cl)c2)nc2ccccc21,nt,-2%,0%,nt,11%[59 µM],25%
Cc1nc2oc(C(=O)c3ccc(Br)cc3)c(N)c2c2c1COC(C)(C)C2,2%,3%,3%,8,25µM*,30%
CSC1=NC(=O)/C(=C\c2cccc3ccccc23)S1,-13%,40µM*,?,-22,-23%,-17%
COCCOC(=O)C(C#N)c1nc2ccccc2nc1N1CCCC1 (centres undefined),-5%,-32%,-24%[57.1 µM],-3,?,-5%
NC(=O)C[C@@H]1N[C@]2(C(=O)Nc3ccccc32)[C@@H]2C(=O)N(C3CCCCC3)C(=O)[C@H]12,6%,-2%,-2%,-2,-32%,7%
Cc1ccc(C)c(NC(=O)c2nc(S(=O)(=O)Cc3ccc(F)cc3)ncc2Cl)c1,nt,1%,9%,nt,-3%[59 µM],55%
CCc1ccccc1NC(=O)c1ccc2c(c1)N(Cc1cc(C)ccc1C)C(=O)c1ccccc1S2(=O)=O,nt,-20%,-22%,nt,-8%[59 µM],14%
CCOCCCNC(=S)N(Cc1ccccc1)Cc1nc2ccccc2c(=O)[nH]1,-8%,-34%,-9%,10,10µM*,-15%
O=C(NCc1ccco1)c1ccc(Cn2c(=O)c3sccc3n(Cc3cccc(F)c3)c2=O)cc1,nt,28%,-19%,-2,9%,33%
CCC(C)Oc1cc(-c2ccnc(Nc3cccc(Cl)c3)n2)ccn1 (centres undefined),nt,52%,?,15,4%[12.7 µM],59%
NS(=O)(=O)c1ccc(NC(=O)CCCCC(=O)Nc2ccc(S(N)(=O)=O)cc2)cc1,nt,-3%,89µM*,-4,9%,63%
Fc1cccc(Nc2ncnc3sc4c(c23)CCC4)c1,19%,6%,-6%,3,20µM*,38%
Cc1ccc(Cn2ncc3c(N4CCN(Cc5ccc(Cl)cc5)CC4)ncnc32)cc1,-5%,-33%,-22%,27,35µM*,19%
CCC(Sc1nc2ncccc2[nH]1)C(=O)Nc1ccccc1F (centres undefined),nt,-4%,-4%,nt,-7%[59 µM],40%
N/C(=N\OS(=O)(=O)c1ccc(Cl)cc1)c1cccnc1,10%,0%,-3%,3,?,42%
COc1ccc(-c2nn3c(-c4ccc(C)cc4)nnc3c3ccccc23)cc1,nt,-1%,-7%,nt,6%[59 µM],30%
O=C(Oc1coc(CSc2ncccn2)cc1=O)c1cccc([N+](=O)[O-])c1,nt,-39%,-22%,-4,56µM*,41%
CCC(C)C(NC(=O)OC(C)(C)C)C(=O)NC1COC2CC(n3cc(F)c(=O)[nH]c3=O)OC12 (centres undefined),nt,nt,-14%,nt,nt,19%
COc1ccc(/C=C2\SC(=S)N(N3CCOCC3)C2=O)c(OC)c1,nt,24%,?,-6,46%[59 µM],?
COc1ccccc1NC(=S)NNC(=O)c1ccccc1Br,-1%,-7%,-4%,-12,35µM*,19%
O=C1NC(=S)N/C1=C\c1cccc([N+](=O)[O-])c1,nt,-3%,1%,nt,50µM*,16%
SMILES,L3MBTL1 inh,BAZ2B inh,JMJD2A Tudor,PI5P4Ka inh,G9a block,HP1b binding inh
O=C(C1CCCN(Cc2cccnc2)C1)N1CCCCC1 (centres undefined),-4%,22µM*,?,1,4µM*,?
CCOc1ccc(NC(=O)COC(=O)c2c[nH]c3ccccc23)cc1,nt,nt,nt,-10,nt,nt
O=C(CNS(=O)(=O)c1ccccc1)OCC(=O)c1ccc([N+](=O)[O-])cc1,7%,-26%,?,?,7.1µM*,37%
COc1ccc(N2CCN(C(=O)CCCN3C(=O)c4cccc5cccc(c45)C3=O)CC2)cc1,-1%,40µM*,?,nt,nt,-31%
Clc1ccccc1-c1nnc2sc(CCc3ccccc3)nn12,-3%,1%,?,nt,4.5µM*,?
Cc1ccc(C(=O)Nc2ccccc2C(=O)N2CCN(c3ccccc3)CC2)cc1,nt,4%,-34%,2,-11%,12%
CCC1CCCCN1S(=O)(=O)c1ccc(C(=O)Nc2nnc(C3=COCCO3)o2)cc1 (centres undefined),nt,79µM*,-12%,-19,15%,38%
Cc1nn(C(=O)COc2ccccc2)c(C)c1Sc1ccccc1,nt,185%,68%,nt,144%[59 µM],262%
O=C(O)c1ccc2c(c1)S(=O)(=O)c1cc(Cl)ccc1C2=O,3%,-11%,-21%,-52*,-11%[2.33 µM],38%
COCCNCCCCSc1ccc(Cl)cc1,5%,56µM*,8.9µM*,2,nt,-35%
O=C(NNc1nc(-c2ccc(F)cc2)cs1)c1ccccc1,nt,-17%,-19%,-53*,22µM*,?
Cc1ccccc1NC(=O)CN1CCN(Cc2ccccc2)CC1,-7%,-15%,-8%,-3,-3%,21%
COc1ccc(NC(=O)Cn2c(=O)n(Cc3ccccc3)c(=O)c3sc4ccccc4c32)cc1,nt,-2%,-10%,nt,4%[59 µM],13%
CCN(CC)S(=O)(=O)c1cccc(-c2nc3n(n2)Cc2ccccc2-3)c1,3%,-33%,-32%,nt,50µM*,24%
COc1cccc(C(=O)Nc2cc(-c3cn4cccnc4n3)ccc2C)c1,3%,-19%,1%,-1,32µM*,26%
COc1ccc(S(=O)(=O)N2CCC(N3CCCCC3)CC2)cc1,-23%,71µM*,8.9µM*,-3,?,?
O=C(CN1CCCc2ccccc21)Nc1cc(S(=O)(=O)N2CCCC2)ccc1Cl,-3%,-31%,-23%,-1,25µM*,33%
